Measurements reported in PubChem BioAssay (NCI).
Compounds without any hit were thinned out: in the full panel of roughly 83,000, 20% have a hit.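 Each cell line was grown in a 96-well plate and treated with one concentration of compound for 48 hours. Values below 10 were considered active.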 Values without a mark were called inactive. The source made the active and inactive calls.

Assays:
Test in all cases: NCI-60 one-dose screen, 48 h (100 = growth as untreated, 0 = no growth, -100 = all killed)
Conditions in all cases: 10 µM unless noted
DU-145 prostate = test system: DU-145 prostate
K-562 leukemia = test system: K-562 leukemia
MALME-3M melanoma = test system: MALME-3M melanoma
MDA-MB-231 breast = test system: MDA-MB-231 breast
RXF 393 renal = test system: RXF 393 renal
SF-268 CNS = test system: SF-268 CNS
SF-295 CNS = test system: SF-295 CNS
SF-539 CNS = test system: SF-539 CNS
UACC-257 melanoma = test system: UACC-257 melanoma
M14 melanoma = test system: M14 melanoma
HCT-15 colon = test system: HCT-15 colon
HT29 colon = test system: HT29 colon
SNB-19 CNS = test system: SNB-19 CNS
U251 CNS = test system: U251 CNS
PC-3 prostate = test system: PC-3 prostate
SK-MEL-5 melanoma = test system: SK-MEL-5 melanoma
UACC-62 melanoma = test system: UACC-62 melanoma
LOX IMVI melanoma = test system: LOX IMVI melanoma
SK-MEL-28 melanoma = test system: SK-MEL-28 melanoma
SNB-75 CNS = test system: SNB-75 CNS

Structure (SMILES)	growth (DU-145 prostate)	growth (K-562 leukemia)	growth (MALME-3M melanoma)	growth (MDA-MB-231 breast)	growth (RXF 393 renal)	growth (SF-268 CNS)	growth (SF-295 CNS)	growth (SF-539 CNS)	growth (UACC-257 melanoma)	growth (M14 melanoma)	growth (HCT-15 colon)	growth (HT29 colon)	growth (SNB-19 CNS)	growth (U251 CNS)	growth (PC-3 prostate)	growth (SK-MEL-5 melanoma)	growth (UACC-62 melanoma)	growth (LOX IMVI melanoma)	growth (SK-MEL-28 melanoma)	growth (SNB-75 CNS) [%]
COc1cc2c(c(OC)c1OC)C(=O)/C(=C/c1cc(C)c(O)c(C)c1)S2	12.3%	21.3%	45.6%	37.7%	-10.4% (active)	56.4%	13.7%	7.47% (active)	78.2%	28.8%	25.4%	82.4%	39.2%	33%	30.9%	4.33% (active)	50.8%	26.4%	59.3%	
Cc1cc(-c2noc(C(F)(F)F)n2)ccc1N1CCN(c2cc(C(=O)N(C)C)no2)CC1	85.2%	33.1%	78.5%	69.6%	105%	82.2%	49.8%	86.1%	54%	81.5%	70.3%	78.3%	64.1%	71.9%	56.8%	2.91% (active)	62.1%	62.4%	84.8%	
OCCCCc1nccc2c1[nH]c1ccccc12	114%	79.8%	115%	94.8%	65.7%	105%	102%	90.8%	113%	102%	104%	94.6%	110%	108%		97.5%	96.8%	99.8%	111%	80.5
O=C(Oc1ccc[nH]c1=O)c1cc([N+](=O)[O-])cc([N+](=O)[O-])c1	123%	87.1%	156%	114%	83.3%	116%	113%	99.3%	19.7%	101%	103%	112%	114%	109%		105%	114%	99.5%	122%	97.1
Cc1[nH]c(-c2nc3ccccc3[nH]2)c(C)c1C(=O)NNc1ccc(Cl)cc1	105%	94.1%	94.5%	79.2%	103%	95.3%	109%	95.7%	91%	102%	94.1%	104%	87.1%	103%	85.6%	98.2%	90.2%	93.6%	99.6%	
OC(COc1cccc2ccccc12)CN1CCN(c2ccccc2)CC1 (stereo not given)	109%	114%	97.7%	96.1%	9.82% (active)	103%	73.3%	99.8%	63.3%	86.8%	99.6%	94%	97.4%	95.7%		90.4%	98.2%	92.1%	105%	81.8
CC(C)(C)N1CC(OC(N)=O)C1	109%	130%	106%	97.7%	29.1%	109%	113%	98%	4.43% (active)	97.6%	113%	101%	106%	101%		102%	103%	96.3%	109%	
CCNCCNc1cc(-c2ccc(C#N)cc2)c(C#N)c2nc3ccccc3n12	33.6%	23.9%	51.6%	6.63% (active)	-10.6% (active)	35.1%	-64.6% (active)	-77.3% (active)	57.5%	-6.91% (active)	33.6%	4.72% (active)	51%	-23.4% (active)	44.7%	65.7%	-34.8% (active)	-53.9% (active)	-47.7% (active)	
CCCCCOC(=O)c1ccc(NC(=O)CNCC(C)C)cc1	102%	88.8%	107%	57.7%	89.7%	95.9%	100%	102%	99.3%	97.4%	86.8%		90.6%	93.1%	65.8%	95.7%	91.6%	94.4%	105%	86.3
O=C(/C=C/C12c3ccccc3C(c3ccccc31)C1C(=O)N(c3ccc(Cl)cc3)C(=O)C12)c1ccccn1 (stereo not given)	-86.5% (active)	4.62% (active)	-52% (active)	-16% (active)	-88.6% (active)	8.62% (active)	-9.27% (active)	-52.7% (active)	2.58% (active)	-1.41% (active)	-35% (active)		-71.9% (active)	-48.3% (active)	-19.8% (active)	-83.5% (active)	-44.6% (active)	-89.4% (active)	-12.4% (active)	
COc1ccc(O)c(-c2cc(-c3ccccc3)c(C#N)c(=O)[nH]2)c1	102%	68.9%	112%	89.9%	104%	103%	95.2%	98.1%	85%	94.9%	100%		103%	73.4%	78.3%	73.7%	86.1%	64.3%	113%	93.8
C=C(C=O)C1CCC2(C(=O)O)CCC3(C)C(CCC4C5(C)CCC(O)C(C)(C)C5CCC43C)C12 (stereo not given)	-38.4% (active)	13.6%	1.55% (active)	32.6%	-63.7% (active)	24.3%	-6.97% (active)	-43.4% (active)	-46.4% (active)		-15.1% (active)	3.49% (active)	66.3%	6.78% (active)	20.4%	-96.9% (active)	-84.2% (active)	-74.1% (active)	-30.8% (active)	47.1
N=C(N)c1ccc(-c2ccc(-c3ccc(Cl)c(Cl)c3)o2)cc1	3.63% (active)	-30.2% (active)	53.6%	-61% (active)	60.2%	73.1%	-80% (active)	-89.1% (active)	84.5%	11.8%	-55.7% (active)		25.4%	-36.9% (active)	47.4%	83.5%	93.5%	-96% (active)	59.7%	78.6
